Screening data (PubChem BioAssay)
Compounds with a hit are over-represented: about 3.1% of the library has one in this group of screens.
Mito fusion act – inhibitors of mitochondrial division or activators of mitochondrial fusion; S. cerevisiae fusion-defective mutant growth rescue, CellTiterGlo 48 h; Potency, µM (doses to about 46.1 µM), inactives show top-dose growth rescue (activation), actives largely listed as activators; 320,000 tested, 0.23% active; note: % of control where 0% means no effect; nearly all actives have a fitted effect of over 45% in size
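Compounds are tested for their ability to restore growth of mitochondrial fusion-defective yeast strains at non-permissive 37C in YPEG medium over 48 hours. Viability is quantified by luciferase luminescence.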
TrxR1 inh – rat TrxR1 inhibition; O89049; AID 588453; 390,000 tested, 1% active; Potency, µM (top dose mostly 114 µM), inactives show at the top dose activity change, negative = inhibition, actives largely listed as inhibitors; recombinant rTrxR1, NADPH fluorescence consumption, selenite substrate; note: % is set by controls: 0 for no effect and ±100 for the full control effect; nearly all actives have a fitted effect of over 65% in size
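Rat TrxR1 (90 nM in the dispensed reagent) was pre-reduced with 400 uM NADPH for 5 min at room temperature, then incubated with compound for 15 min. After 400 uM selenite was added, NADPH fluorescence (Ex 340/Em 450 nm) was followed for 8 min.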
Nrf2 block – inhibitors of Nrf2 signaling; A549 ARE-Fluc reporter, luciferase luminescence, 18-24 h; Potency, µM (highest dose often 46 µM), for inactives: top-dose activity change, negative = inhibition, actives largely listed as inhibitors; 360,000 tested, 2.1% active; note: % is set by controls: 0 for no effect and ±100 for the full control effect; nearly all actives have a fitted effect of over 60% in size
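A549 ARE_Fluc cells (5000/well, 5% FBS OPTI-MEM) pre-incubated 2 h, then treated with compounds 18-24 h at 37C/5% CO2 in concentration-response. CellTiter-Fluor viability read first; BugLite luciferase luminescence after 15 min at room temperature gives Nrf2 activity.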
mIDH1 inhibitor – human IDH1 R132H inhibition | O75874 | IDH1-R132H enzyme, NADPH consumption, diaphorase/resazurin fluorescence | Potency, µM (titrated, usually from 76.6 µM), for inactives: top-dose activity change, negative = inhibition, actives largely listed as inhibitors | 390,000 tested, 0.093% active; note: % is set by controls: 0 for no effect and ±100 for the full control effect; nearly all actives have a fitted effect of over 65% in size
Target sequence (O75874 whole entry R132H, stated change not applied): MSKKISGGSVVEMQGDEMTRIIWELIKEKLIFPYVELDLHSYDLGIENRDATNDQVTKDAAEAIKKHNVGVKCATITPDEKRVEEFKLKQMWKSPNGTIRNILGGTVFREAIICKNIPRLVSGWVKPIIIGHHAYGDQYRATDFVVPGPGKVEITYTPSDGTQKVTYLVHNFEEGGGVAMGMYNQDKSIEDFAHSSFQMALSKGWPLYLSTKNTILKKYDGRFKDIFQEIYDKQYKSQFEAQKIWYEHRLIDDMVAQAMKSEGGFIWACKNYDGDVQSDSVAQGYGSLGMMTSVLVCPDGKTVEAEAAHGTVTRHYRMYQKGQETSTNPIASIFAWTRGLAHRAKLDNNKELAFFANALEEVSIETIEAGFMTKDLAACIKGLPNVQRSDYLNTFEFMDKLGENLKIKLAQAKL
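IDH1-R132H (0.5 ug/mL dispensed) in pH 7.5 Tris buffer was preincubated 30 min with compound, then given a substrate mix of 0.016 mM NADPH and 2 mM alpha-KG for 80 min at room temperature; remaining NADPH was read by diaphorase/resazurin fluorescence.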
A549 tox – A549 cytotoxicity, counter-screen for Nrf2 inhibitors. A549 ARE-Fluc cells, CellTiter-Fluor viability, 18-24 h. 390,000 tested, 0.16% active. Potency, µM (series often up to 46 µM), for the others: at the highest dose activity change, negative = cytotoxicity, actives largely listed as inhibitors; note: % is set by controls: 0 for no effect and ±100 for the full control effect
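Cytotoxicity counterscreen: CellTiter-Fluor fluorescence was measured in A549 ARE_Fluc cells after 18-24 h of compound exposure in a concentration series. The subsequent BugLite luminescent read reports ARE-luciferase activity.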
TrxR1 substrate – rat thioredoxin reductase 1 substrate activity; O89049; purified TrxR1 substrate turnover, NADPH consumption readout; Potency, µM (highest dose often 114 µM), inactives show top-dose activity change, negative = substrate turnover; 390,000 tested, 0.01% active; note: % is set by controls: 0 for no effect and ±100 for the full control effect; nearly all actives have a fitted effect of over 50% in size
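Rat TrxR1, dispensed at 90 nM, was prereduced with 400 uM NADPH (final) for 5 min at ~22 deg C, then incubated with compound 15 min before 400 uM selenite. A first-read NADPH fluorescence drop versus no-compound background flagged substrates.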
Starred values were filed as active, the others as inactive; [ ] = remark or other dose. Calls come from the whole dose curve; as a rule, active = well fitted curve in the direction sought with a large enough effect; inconclusive = small, poorly fitted or top-dose-only effect, or another doubt; inactive = no such curve, though single readings can be large; an effect the other way counts as inactive or inconclusive. Potency is the fitted concentration of half-maximal effect.

Results for COc1ccc(CC(=O)NC(=S)NNC(=O)COc2c(C)cccc2C)cc1 ?
Mito fusion act: -7%; TrxR1 inh: inconclusive; Nrf2 block: inconclusive; mIDH1 inhibitor: -1%; A549 tox: 1%; TrxR1 substrate: -15%

How did C[N+](C)(C)CCCCCCCCCC[N+](C)(C)C do in these assays?
Mito fusion act: inconclusive; TrxR1 inh: 20%[57.1 µM]; Nrf2 block: 2%; mIDH1 inhibitor: 9%; A549 tox: -2%; TrxR1 substrate: 11%[57.1 µM]

What do the screens show for `Cc1ccc(NC(=O)Nc2cc3c(cc2N2CCCCC2)n(C)c(=O)n3C)cc1Cl`?
TrxR1 inh: -1%; Nrf2 block: 21µM*; mIDH1 inhibitor: 28µM*; A549 tox: -19%; TrxR1 substrate: 1%

What do the screens show for `C/C(=N\Nc1cccc2ccccc12)c1c(O)n(Cc2ccccc2)c(=O)[nH]c1=O`?
Mito fusion act: -6%; TrxR1 inh: 45µM*; Nrf2 block: 3%; mIDH1 inhibitor: 5%; A549 tox: -1%; TrxR1 substrate: 3%

What do the screens show for `NCC(=O)c1ccc(Cl)c(Cl)c1`?
TrxR1 inh: 19%; TrxR1 substrate: 3%

How did Cc1cc([C@@H]2CCCN2C)on1 do in these assays?
Mito fusion act: -30%; TrxR1 inh: 1%[57.1 µM]; TrxR1 substrate: 5%[57.1 µM]

Results for O=C(O)C(F)(F)S(=O)(=O)O ?
Mito fusion act: 3.2µM*; TrxR1 inh: 13%[57.1 µM]; Nrf2 block: -9%; mIDH1 inhibitor: -5%; A549 tox: -5%; TrxR1 substrate: 11%[57.1 µM]

How did Cc1ccc(-n2nc3ccc(NC(=O)COc4ccccc4C)cc3n2)cc1 do in these assays?
TrxR1 inh: 9%; Nrf2 block: 10%; mIDH1 inhibitor: 12%; A549 tox: 0%; TrxR1 substrate: 27%

Results for NCC#Cc1ccccc1 ?
TrxR1 inh: 2%

How did CC(=O)OC1CC(OC2C(O)CC(OC3C(O)CC(OC4CCC5(C)C(CCC6C5CCC5(C)C(C7=CC(=O)OC7)CCC65O)C4)OC3C)OC2C)OC(C)C1OC1OC(CO)C(O)C(O)C1O (configuration not stated) do in these assays?
TrxR1 inh: 19%[11.4 µM]; Nrf2 block: 0.037µM*; mIDH1 inhibitor: 1%; A549 tox: inconclusive; TrxR1 substrate: 6%[11.4 µM]

How did Cc1c(C(=O)N2CCC3(CC2)OCCO3)oc2ccc(S(=O)(=O)N3CCOCC3)cc12 do in these assays?
Mito fusion act: -1%; TrxR1 inh: 20%; Nrf2 block: -20%; mIDH1 inhibitor: 8%; A549 tox: 3%; TrxR1 substrate: 4%

How did CCOc1ccc(CN(CCc2ccc3c(c2)OCO3)Cc2cc(OC)ccc2O)cc1 do in these assays?
TrxR1 inh: -2%; Nrf2 block: 9%; mIDH1 inhibitor: 24%; A549 tox: 3%; TrxR1 substrate: 3%

What do the screens show for `COc1ccc(CN2C(=O)NC(=O)/C(=C\c3ccco3)C2=O)cc1`?
Mito fusion act: -5%; TrxR1 inh: inconclusive; Nrf2 block: -7%; mIDH1 inhibitor: -3%; A549 tox: -8%; TrxR1 substrate: -5%

How did CCN(CC)c1ccc(CC2C(=O)N(C)C(=O)N(C)C2=O)cc1 do in these assays?
Mito fusion act: -5%; TrxR1 inh: 32µM*; Nrf2 block: 2%; mIDH1 inhibitor: -9%; A549 tox: 2%; TrxR1 substrate: -5%
